In all, about 310,000 compounds went through this assay and about 2,200 (0.71%) showed an effect of 50% or more. The effect is printed as a negative number. Only a selection was taken, and strong results are over-represented in it overall.

The target in the test is human ether-à-go-go-related gene (hERG) potassium channel (human, UniProt Q12809). In words: primary screen, population patch clamp on CHO cells stably expressing hERG; higher = less effect of the substance.
human ether-à-go-go-related gene (hERG) potassium channel, sequence (Q12809 whole entry, looked up): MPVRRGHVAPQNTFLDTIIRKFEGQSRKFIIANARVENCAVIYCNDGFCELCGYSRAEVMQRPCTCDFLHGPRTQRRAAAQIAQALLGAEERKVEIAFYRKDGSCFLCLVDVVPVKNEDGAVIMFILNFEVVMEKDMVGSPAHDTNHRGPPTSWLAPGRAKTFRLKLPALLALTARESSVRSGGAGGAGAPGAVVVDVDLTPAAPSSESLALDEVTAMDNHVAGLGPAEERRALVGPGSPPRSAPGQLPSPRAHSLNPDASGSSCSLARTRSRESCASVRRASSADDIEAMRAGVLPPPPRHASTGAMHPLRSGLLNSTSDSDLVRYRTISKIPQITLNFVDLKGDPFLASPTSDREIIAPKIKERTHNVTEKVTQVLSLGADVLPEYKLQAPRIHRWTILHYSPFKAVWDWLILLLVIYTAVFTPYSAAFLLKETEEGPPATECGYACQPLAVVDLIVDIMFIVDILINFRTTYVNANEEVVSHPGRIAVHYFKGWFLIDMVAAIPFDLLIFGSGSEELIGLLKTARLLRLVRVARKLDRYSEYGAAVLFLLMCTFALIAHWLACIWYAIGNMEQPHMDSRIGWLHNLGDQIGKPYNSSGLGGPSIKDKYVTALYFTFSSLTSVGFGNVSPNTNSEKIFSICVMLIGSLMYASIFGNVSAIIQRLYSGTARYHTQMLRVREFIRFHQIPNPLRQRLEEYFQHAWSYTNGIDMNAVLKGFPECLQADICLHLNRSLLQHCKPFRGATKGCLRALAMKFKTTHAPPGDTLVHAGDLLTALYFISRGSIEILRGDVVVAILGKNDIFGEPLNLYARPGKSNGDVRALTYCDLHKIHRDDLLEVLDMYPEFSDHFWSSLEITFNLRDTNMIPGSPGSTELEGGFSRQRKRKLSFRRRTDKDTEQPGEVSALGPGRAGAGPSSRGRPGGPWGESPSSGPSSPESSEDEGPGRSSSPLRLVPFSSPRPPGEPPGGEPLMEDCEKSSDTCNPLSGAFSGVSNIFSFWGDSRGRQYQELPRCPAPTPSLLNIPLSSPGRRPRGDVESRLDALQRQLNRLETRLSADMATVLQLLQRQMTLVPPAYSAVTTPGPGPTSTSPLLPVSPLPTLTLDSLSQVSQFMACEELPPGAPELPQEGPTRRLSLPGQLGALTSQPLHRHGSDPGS
Consider `Cc1cccc(C(=O)NCCC(=O)NCc2ccccc2F)c1`, for which the “hERG current change (%, negative = inhibition) at 1uM” value is 5.88%. Under `COc1ccccc1/C=C1\SC(=O)N(CCC(=O)N2CCCCC2CCO)C1=O` (centres unmarked) stands 14.7%. On to `Brc1ccccc1OCCCN1CCCCCC1.O=C(O)C(=O)O`, for which the “hERG current change (%, negative = inhibition) at 1uM” value was -59.2%.

`O=C1CC(N2CCN(C/C=C/c3ccccc3)CC2)C(=O)N1CCc1ccccc1` (centres unmarked): the “hERG current change (%, negative = inhibition) at 1uM” value is reported as -4.01%. In the case of `O=c1oc2cc(Oc3ccc(C(F)(F)F)cc3[N+](=O)[O-])ccc2c2c1CCCC2`, the “hERG current change (%, negative = inhibition) at 1uM” value is reported as 7.24%. `Cc1ccc(S(=O)(=O)N(CC(O)CN2CCCC2)c2ccccc2)cc1` (centres unmarked): the “hERG current change (%, negative = inhibition) at 1uM” value was -44.8%.

As for `CC(C)CNc1c2c(nc3ccccc13)CCC2.Cl`, the “hERG current change (%, negative = inhibition) at 1uM” value was -33.5%.

Turning to `COc1ccc(CN2CCC(c3nc4ccc(Cl)cc4[nH]3)CC2)cc1`, the “hERG current change (%, negative = inhibition) at 1uM” value is listed as -84%. For the molecule `Cc1ccccc1-c1nc(CN2CCC(C(=O)NCc3ccco3)CC2)c(C)o1`, the “hERG current change (%, negative = inhibition) at 1uM” value was found to be -34.7%. For `CCc1ccc2[nH]c(=O)c(CN(CCN3CCCC3)C(=O)NC3CCCCC3)cc2c1`, the “hERG current change (%, negative = inhibition) at 1uM” value is -8.52%. As to `COc1cc(CN2CCC(n3nccc3NC(=O)C3CC3)CC2)cc(OC)c1`, the “hERG current change (%, negative = inhibition) at 1uM” value was found to be -29.5%.

Consider `COc1ccccc1CNC(=O)C1(c2ccc(Cl)cc2)CC1`, for which the “hERG current change (%, negative = inhibition) at 1uM” value came out at 0.547%. As for `CCc1ccc(CNCc2cccnc2)cc1`, the “hERG current change (%, negative = inhibition) at 1uM” value is given as 9.07%. Regarding `CC(C)(C)C(=O)Nc1ccc2oc(-c3cc(F)c(F)cc3Cl)nc2c1`, the “hERG current change (%, negative = inhibition) at 1uM” value came out at 15.8%. Under `Cl.OC(COCc1ccc(Cl)cc1)CN1CCc2ccccc2C1` (centres unmarked) stands -27.3%. Take `CCOC(=O)C1(CCc2ccccc2)CCN(CC(O)CO)CC1` (centres unmarked): the “hERG current change (%, negative = inhibition) at 1uM” value was 1.26%. `O=C(O)C(=O)O.O=[N+]([O-])c1ccc(S(=O)(=O)N2CCN(C3CCN(Cc4ccccc4)CC3)CC2)cc1`: the “hERG current change (%, negative = inhibition) at 1uM” value is given as -78.1%. Under `COc1ccc(N(C(=O)c2cnsn2)C(C(=O)NC2CCCCC2)c2ccncc2)cc1` (centres unmarked) stands 7.11%; under `Cc1ccc(C#CC[N+]2(CC#Cc3ccc(C)cc3)CCCCC2)cc1.[Br-]`, -51.8%. As to `COc1cccc(NC(=O)Nc2nnc(CC(=O)Nc3ccccc3)s2)c1`, the “hERG current change (%, negative = inhibition) at 1uM” value came out at 6.56%.

Turning to `CC1C(=O)CC(c2ccccc2)NC1c1ccccc1` (centres unmarked), the “hERG current change (%, negative = inhibition) at 1uM” value turned out to be 3.38%. Then `Cc1cc(C)c2cc(CN(Cc3ccc4c(c3)OCO4)Cc3nnnn3Cc3ccco3)c(=O)[nH]c2c1`, with 10.8%. As to `O=C(c1ccccc1F)N1CCN(c2ccc([N+](=O)[O-])c3cccnc23)CC1`, the “hERG current change (%, negative = inhibition) at 1uM” value amounted to -13.2%. As for `Cn1cnc([N+](=O)[O-])c1Cl`, the “hERG current change (%, negative = inhibition) at 1uM” value is on record as 11%. For `Br.N=c1n(CCN2CCOCC2)c2ccccc2n1CC(=O)c1ccc(Cl)c(Cl)c1`, the “hERG current change (%, negative = inhibition) at 1uM” value is -69.1%.

In the case of `CCCCn1c(N)c(N(CC(C)C)C(=O)C2CCN(S(=O)(=O)c3ccc(C)cc3C)CC2)c(=O)[nH]c1=O`, the “hERG current change (%, negative = inhibition) at 1uM” value stood at 2.62%. Consider `O=C(Nc1ccccc1N1CCCCC1)c1cccc([N+](=O)[O-])c1`, for which the “hERG current change (%, negative = inhibition) at 1uM” value is listed as 9.68%.

With `Cc1ccc(N/C(N)=N/c2nc(C)cc(N3CCCCC3)n2)c(C)c1`, the “hERG current change (%, negative = inhibition) at 1uM” value was -79%. With `COc1ccccc1N1CCN(Cc2ccc(F)cc2)CC1`, the “hERG current change (%, negative = inhibition) at 1uM” value was 6.42%. For `COc1cc(C2CC(=O)Nc3cc(C)c(C)cc32)cc(OC)c1OC` (centres unmarked), the “hERG current change (%, negative = inhibition) at 1uM” value is given as 14.3%. `COc1ccc(C(=O)NCCc2ccc(C)cc2)cc1OC1CCN(C(C)=O)CC1`: the “hERG current change (%, negative = inhibition) at 1uM” value came out at 9.4%.

On to `CN(C)c1ccc(/C=N/NC(=O)c2ccc3c(c2)OCO3)cc1`, for which the “hERG current change (%, negative = inhibition) at 1uM” value stood at 1.12%. Turning to `CC1CCCN(CC(=O)Nc2ccc(S(=O)(=O)N3CCCCCC3)cc2)C1` (centres unmarked), the “hERG current change (%, negative = inhibition) at 1uM” value was determined as -1.45%. Consider `COc1cc(Cl)c(CN2CCCC(CO)(Cc3ccccc3)C2)cc1OC` (centres unmarked), for which the “hERG current change (%, negative = inhibition) at 1uM” value was -2.72%. For the molecule `CCCN1C2CCCC1CC(NC(=S)Nc1cc(C)cc(C)c1)C2` (centres unmarked), the “hERG current change (%, negative = inhibition) at 1uM” value is recorded as -81.4%.

For the molecule `COc1ccc(C[C@H]2CN3C(=NC[C@@H]3Cc3ccc(O)cc3)N2C[C@H](C)NC(=O)CCC2CCCCC2)cc1`, the “hERG current change (%, negative = inhibition) at 1uM” value is recorded as -14.9%. With `COc1ccccc1C(=O)N/C(=C\c1cn(C)c2ccccc12)C(=O)NCCCn1ccnc1`, the “hERG current change (%, negative = inhibition) at 1uM” value is reported as 12.2%. Regarding `O=C1CCC(C(=O)N2CCC(CO)(Cc3ccc(Cl)cc3)CC2)=NN1`, the “hERG current change (%, negative = inhibition) at 1uM” value is reported as 2.9%. Regarding `N#Cc1nc(Cc2ccccc2)oc1N1CCCC1`, the “hERG current change (%, negative = inhibition) at 1uM” value is on record as 4.79%. As for `CCC(=O)Nc1ccc(C(=O)n2nc(C)cc2C)cc1`, the “hERG current change (%, negative = inhibition) at 1uM” value was 1.88%. With `CNC(=O)c1ccc(NC(=O)c2cc(S(=O)(=O)N3CCOCC3)ccc2N2CCCC2)cc1`, the “hERG current change (%, negative = inhibition) at 1uM” value was 13.5%. `Cc1cccc(NC(=O)CNC(=O)COc2ccc(C(=O)c3ccc(F)cc3)cc2)c1C`: the “hERG current change (%, negative = inhibition) at 1uM” value is on record as 1.92%. Under `NS(=O)(=O)c1ccc(CCNc2nc(CN3CCCCC3)nc3sc4c(c23)CCC4)cc1` stands -53%. Turning to `CCCn1c(SCc2ccccn2)nc2c1c(=O)n(C)c(=O)n2C`, the “hERG current change (%, negative = inhibition) at 1uM” value was found to be 16.5%. Then `Cc1cc(NC(=O)c2ccc(F)cc2)n(-c2ccccc2)n1`, with -75.3%; and `CCn1cc(CNC(=O)c2ccc3nc(Cc4ccccc4F)oc3c2)cn1`, with 11.3%. Regarding `COc1cccc(C(C(=O)NCC2CCCO2)N(CC2CCCO2)C(=O)CN2C(=O)c3ccccc3S2(=O)=O)c1` (centres unmarked), the “hERG current change (%, negative = inhibition) at 1uM” value is reported as 12.5%. Then `CCCCCCCCCCOC(=O)Cn1c(COc2ccccc2C)[n+](C)c2ccccc21.[Cl-]`, with -18%; and `CC1CCCN(C(=O)Cn2nnc(-c3ccc(S(C)(=O)=O)cc3)n2)C1` (centres unmarked), with 21.2%; and `COc1ccc(C)cc1NC(=O)CCN1CCN(C/C=C/c2ccccc2)CC1`, with -70.9%. Consider `COc1ccc(OCC(=O)Nc2ccc3c(c2)OCO3)cc1`, for which the “hERG current change (%, negative = inhibition) at 1uM” value amounted to 11.7%. On to `Clc1ccc(CN2CCC(Cc3ccccc3)CC2)cc1`, for which the “hERG current change (%, negative = inhibition) at 1uM” value came out at 12.3%. On to `CC(=O)c1cc(C(=O)N2CCCC(CCC(=O)N(C)CCc3ccccn3)C2)cs1` (centres unmarked), for which the “hERG current change (%, negative = inhibition) at 1uM” value turned out to be 9.12%. On to `CCCCNCC(O)(c1ccc(Cl)cc1)c1ccc(Cl)cc1`, for which the “hERG current change (%, negative = inhibition) at 1uM” value stood at -5.39%. Regarding `CC1CCN(S(=O)(=O)c2ccc3c(c2)c(=O)c(C(=O)NC2CCCC2)cn3C)CC1`, the “hERG current change (%, negative = inhibition) at 1uM” value amounted to 9.59%. With `CCN(CC)CCCNC(=O)C1CCC(CNS(=O)(=O)c2c(C)cc(C)cc2C)CC1` (centres unmarked), the “hERG current change (%, negative = inhibition) at 1uM” value worked out at 12.6%.

The values above are taken from paper PMC4336329 (PLoS ONE, 2015).
